# “And” between values parts separate entries of the source, which are not always exact repeats. Equal values may be shown once. Results filed as inconclusive are left out. Values without a mark were called inactive. The source made the active and inactive calls. Calls follow the shape of the dose curve; as a rule, active = well fitted inhibition curve with a large enough effect; inconclusive = small, poorly fitted or top-dose-only effect; inactive = flat fitted curve, though single readings scatter.
# Experiment: P-glycoprotein substrates identified in KB-8-5-11 adenocarcinoma cell line, qHTS therapeutic library screen (AID 1346987); also: nearly all actives have a fitted effect of over 65% in size
# Conditions: KB-8-5-11 (P-gp overexpressing) viability, CellTiter-Glo, 72 h; series mostly up to 44.5 µM; activity change, negative = cytotoxicity: at the top concentration
# Procedure, shortened: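 Luminescence from CellTiter-Glo, read 5 min after addition, quantified survival of KB-8-5-11 (P-gp-overexpressing) cells exposed to compounds for 72 h. AC50 was derived from concentration-response curves.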
# % is scaled to controls: 0 for no effect and ±100 for the full control effect; potency is read from the fitted curve at half-maximal effect.
Compound,"activity change, negative = cytotoxicity",Potency,outcome
COC1=CC(=O)C=C(C)C12Oc1c(Cl)c(OC)cc(OC)c1C2=O (configuration not stated),-23.7%,,
C=C[C@]1(C)C[C@H](O)[C@H]2C(=C)C(=O)O[C@@H]2[C@H]1C(=C)CO,-8.2%,,
C1=C/COCc2cc(ccc2OCCN2CCCC2)Nc2nccc(n2)-c2cccc(c2)COC/1,,4.61 µM (active) and 7.31 µM (active),
CC(=O)c1c(C)cc2cccc(O)c2c1O[C@@H]1O[C@H](CO)[C@@H](O)[C@H](O)[C@H]1O,7.57%,,
COCCCNC(=O)c1ccc(Cn2c(=O)c3ccccc3n(Cc3ccc(C(C)C)cc3)c2=O)cc1,-11.7%,,
CC#CC(=O)Nc1ccc2ncnc(Nc3cccc(Br)c3)c2c1,,11.6 µM (active),
C=C(COC(=O)C(O)C(O)CN)C12OC1C1(C)C(=CC2=O)C(O)C(O)CC1C (configuration not stated),,,inactive
Cc1nc(C(=O)N2CCC[C@H]2Cc2nnc(-c3ccccc3)o2)c(-c2ccccc2F)s1,-19.2%,,
COc1ccc(C(=O)O[C@H]2C=COC=C3C=C4C(=O)N(C)C(=S)C(=O)N4[C@@H]32)cc1Oc1cc(C=O)ccc1O,,,inactive [at 17.3 µM]
Cc1c(F)ccc(C(=O)Nc2cc([N+](=O)[O-])ccc2N2CCN(C)CC2)c1Cl,-20%,,
COC(CCc1ccc(O)cc1)CC(=O)CCc1ccc(O)cc1 (configuration not stated),-0.254%,,
C=C1C(OC2OC(CO)C(O)C(O)C2O)CC2C(C)(C)C(O)CCC2(C)C1CC/C(C)=C\COC(=O)CC(=O)O (configuration not stated),,,inactive [at 17.3 µM]
C=C(C)C1CCC2(C(=O)O)CCC3(C)C(CCC4C5(C)C(C=O)C(O)C(C)(C)C5CCC43C)C12 (configuration not stated),-5.72% [at 17.3 µM],,
CC(=O)O[C@@H]1C2=C(O)C(=O)[C@](C)(OC(C)=O)C(=O)C2=CO[C@@]12O[C@@H](C)CC[C@H]2OC(C)=O,,,inactive [at 17.3 µM]
C=C1CCC2[C@](C)(CCC[C@@]2(C)C=O)[C@H]1CC/C(C)=C/CO (some centres not stated),-6.99%,,
C=CCCN1CCC2(CC1)CN(C(=O)c1c(F)cccc1F)c1ccc(Cl)cc12,-10.6%,,
CCC(C)C1NC(=O)C(Cc2ccccc2)NC(=O)C(CCCCCC(=O)C(O)CO)NC(=O)C2CCCCN2C1=O (configuration not stated),,,inactive [at 17.3 µM]
COc1cc(OC)c2c(=O)[nH]c(-c3cc(C)c(OCCO)c(C)c3)nc2c1,-10.4%,,
CCC(C)/C=C(C)/C=C/C1=CC2=C(Cl)C(=O)C(C)(OC(C)=O)C(=O)C2(O)C(OC)O1 (configuration not stated),-0.334% [at 17.3 µM],,
CCOc1ccc(-n2c(C(C)N(Cc3cccnc3)C(=O)Cc3ccc(F)c(C(F)(F)F)c3)nc3ncccc3c2=O)cc1 (configuration not stated),5.44%,,
COc1cc(O)c2c(c1)/C=C/C[C@H](O)[C@H](O)C(=O)/C=C\C[C@H](C)OC2=O,,9.2 µM (active) and 8.2 µM (active),
CC1(C)CC[C@]2(C(=O)O)[C@H](O)C[C@]3(C)C(=CCC4[C@@]5(C)CC[C@H](O[C@@H]6O[C@H](CO[C@@H]7OC[C@H](O)[C@H](O)[C@H]7O[C@@H]7OC[C@H](O)[C@H](O)[C@H]7O)[C@@H](O)[C@H](O)[C@H]6O)C(C)(C)C5CC[C@]43C)[C@@H]2C1 (some centres not stated),,,inactive [at 9.29 µM]
CN1c2c(nc(N)[nH]c2=O)NC[C@@H]1CNc1ccc(C(=O)N[C@@H](CCC(=O)O)C(=O)O)cc1,,,inactive
CCN1CCC[C@@H]1CNC(=O)c1ccc2c(c1)NC(=O)c1cccc(C)c1S2,2%,,
CC1(CO)CC(O)[C@]2(C(=O)O)CCC34CC3(C=CC3[C@]5(C)C(CC[C@]34C)C(C)(CO)[C@@H](O)[C@H](O)[C@@H]5O)C2C1 (some centres not stated),,,inactive [at 17.3 µM]
COc1cc2ncnc(Nc3cccc(I)c3)c2cc1OC,,5.8 µM (active),
C=C1C(=O)O[C@@H]2/C=C(\CO)CC/C=C(\CO)[C@H](OC(C)=O)C(OC(=O)C(C)CC)C12 (some centres not stated),,,inactive [at 17.3 µM]
